# Data from PubChem BioAssay (NCATS).
# Where “and” joins values, the source holds several entries; their conditions need not be identical. Equal entries are not always repeated. Unmarked numbers belong to inactive results. Records with an inconclusive call do not appear. Calls of active or inactive are those of the source. Unless noted, the call rests on the fitted dose curve; in most records, active means well fitted curve in the direction sought with a large enough effect; inconclusive means small, poorly fitted or top-dose-only effect, or another doubt; inactive means no such curve, though single readings can be large; an effect the other way counts as inactive or inconclusive.
# Columns and labels:
# [1] = target: Glutaminase kidney isoform, mitochondrial (Homo sapiens) (UniProt O94925); test: qHTS for Inhibitors of Glutaminase (GLS): LOPAC Validation (AID 624146); details: glutaminase enzyme activity inhibition; series mostly up to 46.1 µM;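 further: glutamate product detected by oxidase and peroxidase coupled Amplex red fluorescence gain; on the % scale 0 is the no-effect control and ±100 the full control effect; nearly all actives have a fitted effect of over 60% in size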
# Glutaminase kidney isoform, mitochondrial (Homo sapiens), sequence (O94925 whole entry, looked up, canonical isoform): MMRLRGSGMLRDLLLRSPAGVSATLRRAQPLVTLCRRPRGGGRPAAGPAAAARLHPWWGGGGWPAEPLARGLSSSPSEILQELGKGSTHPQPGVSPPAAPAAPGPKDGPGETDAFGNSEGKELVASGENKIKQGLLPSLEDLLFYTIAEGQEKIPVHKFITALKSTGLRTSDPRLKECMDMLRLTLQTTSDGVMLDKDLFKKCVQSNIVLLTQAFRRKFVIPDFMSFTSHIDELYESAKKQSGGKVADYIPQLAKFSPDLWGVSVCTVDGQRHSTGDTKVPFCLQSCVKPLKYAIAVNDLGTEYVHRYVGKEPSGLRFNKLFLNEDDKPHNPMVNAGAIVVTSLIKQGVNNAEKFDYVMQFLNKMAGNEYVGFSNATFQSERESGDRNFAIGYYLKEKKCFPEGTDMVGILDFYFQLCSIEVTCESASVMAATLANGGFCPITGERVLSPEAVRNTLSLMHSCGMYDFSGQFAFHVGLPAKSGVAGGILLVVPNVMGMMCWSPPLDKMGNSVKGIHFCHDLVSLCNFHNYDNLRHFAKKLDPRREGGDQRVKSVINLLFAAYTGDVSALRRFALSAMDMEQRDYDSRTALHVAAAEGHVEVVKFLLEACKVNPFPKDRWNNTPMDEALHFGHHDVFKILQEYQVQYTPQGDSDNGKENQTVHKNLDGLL
# Procedure, shortened: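 Compounds were pin-transferred onto hKGA, after which L-glutamine (1 mM solution) and a detection mix of glutamate oxidase, HRP and Amplex Red were added. Initial and 30 min RT fluorescence reads were collected.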
# [2] = qHTS of Trypanosoma Brucei Inhibitors: LOPAC Validation (AID 624147); details: purified enzyme assay, luminescence, 45 min; series mostly up to 57.5 µM; further: 0% is about no effect
# Procedure, shortened: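 Readout: single end-point luminescence (Kinase-Glo Plus, 10 min). Reaction conditions were TbPYK/substrate plus 130 uM ADP, 45 min at RT, pH 7.2 TEA buffer. No-enzyme wells served as controls, and data were normalized before concentration-response fitting.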
# [3] = target: Glucagon-like peptide 1 receptor (Homo sapiens) (UniProt P43220); test: qHTS of GLP-1 Receptor Agonists: LOPAC Validation (AID 624148); details: GLP-1R agonist cell assay; series mostly up to 46.1 µM;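 further: 0% is about no effect; higher luminescence signal means agonism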
# Glucagon-like peptide 1 receptor (Homo sapiens), sequence (P43220 whole entry, looked up): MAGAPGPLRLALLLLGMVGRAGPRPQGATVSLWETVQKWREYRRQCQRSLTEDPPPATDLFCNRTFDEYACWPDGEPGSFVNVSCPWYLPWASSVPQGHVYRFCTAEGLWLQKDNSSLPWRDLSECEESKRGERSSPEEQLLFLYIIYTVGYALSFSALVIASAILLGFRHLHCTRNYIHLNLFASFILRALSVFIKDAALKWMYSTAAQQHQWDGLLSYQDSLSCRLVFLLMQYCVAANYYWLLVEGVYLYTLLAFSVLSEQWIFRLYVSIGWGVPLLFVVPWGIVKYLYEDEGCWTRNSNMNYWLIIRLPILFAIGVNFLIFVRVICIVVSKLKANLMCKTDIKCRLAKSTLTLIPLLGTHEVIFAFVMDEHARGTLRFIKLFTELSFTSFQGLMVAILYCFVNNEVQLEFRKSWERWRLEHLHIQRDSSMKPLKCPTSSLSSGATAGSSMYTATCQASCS
# Procedure, shortened: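 HEK293 cells stably co-expressing GLP-1R and a cAMP-responsive luciferase reporter, plated 12 hours before compound, then incubated 4-6 hr at 37 deg C. Luminescence read 12 min after detection reagent.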
# [4] = qHTS of Nrf2 Activators: LOPAC Validation (AID 624149); details: Nrf2/ARE reporter cell assay; series mostly up to 46.1 µM; further: 0% is about no effect
# Procedure, shortened: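 AREc32_Fluc cells, 1000/well in OPTI-MEM with 5% FBS, grown overnight, then exposed to compounds for 24 hr at 37 deg C, 5% CO2. ARE-driven firefly luciferase read by Steady-Glo luminescence after 30 min at RT.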
# [5] = HTS Assay for Allosteric Antagonists of the Human D2 Dopamine Receptor: Hit Validation in HTRF (AID 624455); details: Cells stably expressing D1 dopamine receptor, inhibition mode; series mostly up to 46.1 µM; further: potency means the concentration at half of the fitted maximal effect;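 further: stable D1 dopamine receptor cell line scored for blocking the D1 response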
# Procedure, shortened: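 Hit validation in cells stably expressing the D1 dopamine receptor, run in HTRF format. Compounds were tested for their ability to inhibit the D1-mediated response.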
# [6] = qHTS assay for small molecule agonists of the antioxidant response element (ARE) signaling pathway (AID 651741; active means well fitted activation curve with a large enough effect in the signal ratio; the % refers to the signal ratio; further: potency means the concentration at half of the fitted maximal effect; on activation: % of control where 0% means no effect); details: HepG2 ARE-bla reporter, beta-lactamase FRET ratio, 16 h; series mostly up to 96 µM
# Procedure, shortened: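 CellSensor ARE-bla HepG2 cells (2,000/well) carrying ARE-driven beta-lactamase, exposed 16 h at 37 C. LiveBLAzer B/G FRET substrate added for 2 h at room temperature; fluorescence intensity read.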
# [7] = qHTS assay for small molecule activators of the nuclear factor-kappa B (NF-kB) signaling pathway (AID 651749; active means well fitted activation curve with a large enough effect in the signal ratio; the % refers to the signal ratio; further: % of control where 0% means no effect); details: NF-kB-bla ME-180 cells, beta-lactamase FRET ratio, 16 h; stronger effect = higher value
# Procedure, shortened: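 NF-kB-bla ME-180 cells carrying a beta-lactamase reporter under an NF-kB response element, 2,000 cells/well, exposed to compound for 16 hr at 37C; FRET-based beta-lactamase fluorescence read-out of pathway activation.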
# [8] = qHTS assay for small molecule disruptors of the mitochondrial membrane potential - 1 hr assay (AID 651754; calls by dose curve; further: nearly all actives have a fitted effect of over 35% in size; further: potency means the concentration at half of the fitted maximal effect); details: series mostly up to 92.2 µM
# Procedure, shortened: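 HepG2 cells, attached overnight, were exposed to compound for 1 hr at 37C, then stained 30 min with a potentiometric dye. Ratio of red aggregate (590nm) to green monomer (535nm) fluorescence reports membrane potential; collapse shifts signal toward green.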
# [9] = qHTS assay for small molecule disruptors of the mitochondrial membrane potential - 5 hr assay (AID 651755; calls by dose curve; further: potency means the concentration at half of the fitted maximal effect; nearly all actives have a fitted effect of over 40% in size); details: JC-1-type ratio dye
# Procedure, shortened: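 HepG2 cells (2,000/well), attached overnight, exposed to compound 5 hr at 37C, then Mito-MPS dye 30 min. Fluorescence read for monomers (490/535 nm) and aggregates (540/590 nm).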
# [10] = qHTS assay for environmental chemicals that activate the Aryl hydrocarbon Receptor (AhR) signaling pathway (AID 651777); details: 1A2-DRE human hepatoma cells, luciferase, 24 h; activation: stronger effect = higher value; further: nearly all actives have a fitted effect of over 15% in size; further: potency means the concentration at half of the fitted maximal effect; on activation: % of control where 0% means no effect
# Procedure, shortened: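 Reporter gene assay: hepatoma cells with DRE/CYP1A2-luciferase, 24 hr compound incubation at 37 C, 5% CO2, luminescence after One-Glo (30 min, RT).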
# [11] = qHTS assay for small molecule activators of the p53 signaling pathway (AID 651743; active means well fitted activation curve with a large enough effect in the signal ratio, not every such curve was filed as active; the % refers to the signal ratio; further: % of control where 0% means no effect); details: HCT-116 p53RE-bla, beta-lactamase FRET ratio, 16 h; activation: stronger effect = higher value
# Procedure, shortened: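 p53RE-bla HCT-116 cells carrying a beta-lactamase reporter under p53 response elements were exposed to compounds for 16 hours at 37 C. Reporter activity read as fluorescence after 2 hours at room temperature with LiveBLAzer B/G FRET substrate.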
# [12] = target: Tumor necrosis factor (Homo sapiens) (UniProt P01375); test: qHTS assay to identify small molecules that stimulate Tumor Necrosis Factor-alpha (TNF-alpha) secretion (AID 651757; active means well fitted curve in the direction sought with a large enough effect in the signal ratio; the % refers to the signal ratio; further: 0% is about no effect); details: Human cells, HTRF 665/615 ratio; series mostly up to 92.2 µM
# Tumor necrosis factor (Homo sapiens), sequence (P01375 whole entry, looked up): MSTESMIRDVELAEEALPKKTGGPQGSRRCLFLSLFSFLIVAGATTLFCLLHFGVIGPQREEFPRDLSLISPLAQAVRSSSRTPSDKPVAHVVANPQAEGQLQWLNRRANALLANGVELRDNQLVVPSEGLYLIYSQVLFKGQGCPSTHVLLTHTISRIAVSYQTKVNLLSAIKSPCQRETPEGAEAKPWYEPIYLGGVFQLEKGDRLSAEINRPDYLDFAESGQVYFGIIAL
# Procedure, shortened: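 THP-1 cells (3000/well) exposed to compounds 17 hrs at 37 C. Secreted TNF-alpha detected by HTRF with cryptate- and XL665-labeled anti-TNF-alpha antibodies after 3 hr at room temperature.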
# [13] = qHTS assay to identify small molecules that stimulate interleukin-8 (IL-8) secretion (AID 651758; active means well fitted activation curve with a large enough effect in the signal ratio; the % refers to the signal ratio; further: 0% is about no effect); details: HTRF ratio (665/615); series mostly up to 92.2 µM
# Procedure, shortened: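 THP-1 cells (2000/well) exposed to compound 16 h at 37 C; secreted IL-8 then detected by HTRF with cryptate- and XL665-labelled anti-IL-8 antibody pair after 1-3 h at room temperature.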
smiles,measurement,setting,value
NC(=O)CN1CCCC1=O,outcome,[1],inactive
same,outcome,[2],inactive
same,outcome,[3],inactive
same,outcome,[4],inactive
same,Potency,[5],inactive
COC(=O)C1=CCCN(C)C1,outcome,[1],inactive
same,outcome,[2],inactive
same,outcome,[3],inactive
same,outcome,[4],inactive
same,Potency,[5],inactive
CN1C[C@H](C(=O)N[C@]2(C)O[C@@]3(O)[C@@H]4CCCN4C(=O)[C@H](Cc4ccccc4)N3C2=O)C[C@@H]2c3cccc4[nH]cc(c34)C[C@H]21,Potency,[5],0.082 µM (active)
COc1ccc(C(=O)N2CCCC2=O)cc1,outcome,[1],inactive
same,outcome,[3],inactive
same,outcome,[4],inactive
same,Potency,[5],inactive
Oc1ccc(Cl)cc1Cc1cc(Cl)ccc1O,Potency,[6],18.8 µM (active)
same,activation,[7],2.23%
same,Potency,[8],10.6 µM (active)
same,Potency,[9],11.9 µM (active)
Nc1c2ccccc2nc2ccccc12,Potency,[10],31.6 µM (active)
CN(C)C(=S)SSC(=S)N(C)C,Potency,[6],inactive
same,activation,[11],2.15% and 1.76%
same,activation,[7],-1.21%
same,Potency,[8],inactive
same,Potency,[9],23.7 µM (active)
same,Potency,[12],inactive
same,activation,[10],8.11% and 11.6%
Cc1ccc(N=CN(C)C=Nc2ccc(C)cc2C)c(C)c1,Potency,[6],24.3 µM (active)
same,activation,[11],15.6%
COCC(=O)N(c1c(C)cccc1C)C(C)C(=O)OC (stereo not drawn),Potency,[6],inactive
same,activation,[11],-5.17%
same,activation,[10],3.48%
O=c1n(Cl)c(=O)n(Cl)c(=O)n1Cl,activation,[11],-4.94%
same,activation,[7],-1.25%
same,activation,[10],0.752%
CCCCCCCCCCCC[N+](C)(C)CCOc1ccccc1,activation,[11],13.3%
same,Potency,[12],inactive
same,Potency,[13],inactive
same,activation,[10],-2.77%
COP(=O)(OC)C(O)C(Cl)(Cl)Cl (stereo not drawn),Potency,[6],19.3 µM (active)
same,activation,[11],6.58%
same,activation,[7],1.93%
same,activation,[10],1.53%
